# Sampled rows, rich in hits. Any-hit rate of the full collection: about 2.8%.
# Pol kappa inh: qHTS for Inhibitors of Polymerase Kappa. DNA polymerase kappa (Homo sapiens), Q9UBT6. purified Pol kappa, fluorescent DNA synthesis assay, 10 min. Potency, µM (highest dose often 107 µM), for inactives: top-dose activity, negative = inhibition, most hits filed as inhibitors. 0.53% of 400,000 active. AID 588579, 2011; note: potency is the fitted concentration of half-maximal effect; % is set by controls: 0 for no effect and ±100 for the full control effect
#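 Inhibition of 10 nM Pol kappa is measured by a fluorescent read-out at 0 and 10 min following addition of 50 nM substrate (final), with a 15-min room-temperature compound preincubation.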
# POLI inh: qHTS for Inhibitors of Polymerase Iota | DNA polymerase iota (Homo sapiens), Q9UNA4 | Pol iota fluorescent replication assay, 10 min | Potency, µM (top dose mostly 115 µM), for the others: at the highest dose activity, negative = inhibition, hits mostly inhibitors | 1% of 390,000 active | AID 588590, 2011; note: potency is the fitted concentration of half-maximal effect
#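 Fluorescent replication assay read twice, at 0 min and 10 min after adding 50 nM (final) substrate. Enzyme (10 nM) and compounds were first incubated 15 min at room temperature; enzyme-free buffer wells were negative controls.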
# WRN inhibitor: qHTS for Inhibitors of WRN Helicase | 0.46% of 360,000 active | Potency, µM (titrated, usually from 114 µM), inactives show top-dose activity change, negative = inhibition, actives largely listed as inhibitors | WRN helicase unwinding, fluorescent forked duplex, kinetic | AID 651768, 2012; note: potency is the fitted concentration of half-maximal effect; % is set by controls: 0 for no effect and ±100 for the full control effect; nearly all actives have a fitted effect of over 55% in size
# Target sequence (Q14191 whole entry, looked up): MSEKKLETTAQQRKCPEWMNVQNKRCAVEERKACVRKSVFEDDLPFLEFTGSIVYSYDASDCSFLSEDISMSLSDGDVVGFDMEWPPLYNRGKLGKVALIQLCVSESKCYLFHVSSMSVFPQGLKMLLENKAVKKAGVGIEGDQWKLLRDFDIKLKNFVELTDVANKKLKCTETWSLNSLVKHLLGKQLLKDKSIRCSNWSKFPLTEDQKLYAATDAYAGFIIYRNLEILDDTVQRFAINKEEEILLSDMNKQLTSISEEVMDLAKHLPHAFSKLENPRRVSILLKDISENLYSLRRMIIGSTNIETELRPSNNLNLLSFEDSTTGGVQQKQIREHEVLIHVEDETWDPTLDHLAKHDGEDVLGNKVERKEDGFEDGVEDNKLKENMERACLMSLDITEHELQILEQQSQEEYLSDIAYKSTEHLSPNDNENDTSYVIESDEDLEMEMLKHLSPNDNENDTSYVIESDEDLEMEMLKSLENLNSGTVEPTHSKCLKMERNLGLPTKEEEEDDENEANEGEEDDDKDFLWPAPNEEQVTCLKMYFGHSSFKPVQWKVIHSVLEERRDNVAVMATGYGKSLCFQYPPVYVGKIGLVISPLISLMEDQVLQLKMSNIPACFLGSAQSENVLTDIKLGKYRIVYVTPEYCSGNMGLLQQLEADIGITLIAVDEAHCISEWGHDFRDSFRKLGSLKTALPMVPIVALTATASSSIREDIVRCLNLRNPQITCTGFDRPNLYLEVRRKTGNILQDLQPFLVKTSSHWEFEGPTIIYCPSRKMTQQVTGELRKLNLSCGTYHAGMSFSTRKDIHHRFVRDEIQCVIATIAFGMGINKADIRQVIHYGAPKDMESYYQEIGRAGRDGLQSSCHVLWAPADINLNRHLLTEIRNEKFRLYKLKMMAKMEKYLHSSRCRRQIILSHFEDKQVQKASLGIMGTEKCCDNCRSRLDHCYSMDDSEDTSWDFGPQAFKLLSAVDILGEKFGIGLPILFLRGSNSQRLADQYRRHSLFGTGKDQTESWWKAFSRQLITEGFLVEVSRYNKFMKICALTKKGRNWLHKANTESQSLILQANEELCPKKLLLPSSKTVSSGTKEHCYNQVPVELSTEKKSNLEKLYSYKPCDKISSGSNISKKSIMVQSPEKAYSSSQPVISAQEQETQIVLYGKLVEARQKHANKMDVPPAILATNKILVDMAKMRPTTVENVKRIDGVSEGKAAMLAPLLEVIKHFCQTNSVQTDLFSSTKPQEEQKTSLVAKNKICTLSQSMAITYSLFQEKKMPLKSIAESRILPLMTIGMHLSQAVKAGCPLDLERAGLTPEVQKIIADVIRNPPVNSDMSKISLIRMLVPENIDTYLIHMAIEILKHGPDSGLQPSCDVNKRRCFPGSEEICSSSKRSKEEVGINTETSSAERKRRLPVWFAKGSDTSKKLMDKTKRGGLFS
#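 Fluorescence dequenching readout, ex 525 nm/em 598 nm, kinetic mode: forked duplex DNA (100 nM final) with adjacent fluorophore and quencher unwound by WRN (20 nM final) with 2 mM ATP. Compound preincubation 15 min, room temperature.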
# Pol beta inh: qHTS Assay for Inhibitors of DNA Polymerase Beta | P06746 | AID 485314, 2010 | Pol beta primer extension/strand displacement, fluorescence kinetic | Potency, µM (top dose mostly 114 µM), for the others: at the highest dose activity change, negative = inhibition, actives largely listed as inhibitors | 1.3% of 340,000 active; note: potency is the fitted concentration of half-maximal effect; % is set by controls: 0 for no effect and ±100 for the full control effect
#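 Pol beta (10 nM) and compounds were preincubated 15 min at room temperature, then 50 nM substrate (final) started primer extension/strand displacement. Reads were taken at 0 and 10 min; concentration-response data were fitted to a four-parameter Hill equation.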
# Pol eta inh: qHTS for Inhibitors of Polymerase Eta. DNA polymerase eta (Homo sapiens), Q9Y253. recombinant Pol eta, fluorescent DNA replication assay. Potency, µM (series often up to 114 µM), for inactives: at the highest dose activity change, negative = inhibition, actives largely listed as inhibitors. 1.2% of 390,000 active. AID 588591, 2011; note: potency is the fitted concentration of half-maximal effect; % is set by controls: 0 for no effect and ±100 for the full control effect
#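 Pol eta (10 nM) was preincubated with compounds for 15 min at room temperature, after which fluorescent replication substrate (50 nM final) was added to start the reaction. Fluorescence was read kinetically at 0 and 10 min.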
# PI5P4K alpha inh: qHTS for Inhibitors of phosphatidylinositol 5-phosphate 4-kinase (PI5P4K); max response, %; PI5P4Kalpha enzyme, ADP-Glo luminescence, 60 min; hits give low values; Phosphatidylinositol 5-phosphate 4-kinase type-2 alpha (Homo sapiens), P48426; 1.2% of 330,000 active; active = max response of -50% or lower; inconclusive = between -30% and -50%; inactive = -30% or higher; note: value at the top dose of about 77 µM; % is set by controls: 0 for no effect and ±100 for the full control effect
#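 Single end-point luminescence (ADP-Glo) quantified ADP from PI5P4Kalpha turnover; ATP 5 microM final, 1 h at RT, 0.1% CHAPS and 0.28 mM EGTA in HEPES pH 7.4.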
# Active calls of the source: *; ? = inconclusive; / = no result given; [ ] = another dose, or the depositor's remark. Unless noted, calls come from the whole dose curve; as a rule, active = well fitted curve in the direction sought with a large enough effect; inconclusive = small, poorly fitted or top-dose-only effect, or another doubt; inactive = no such curve, though single readings can be large; an effect the other way counts as inactive or inconclusive.
SMILES,Pol kappa inh,POLI inh,WRN inhibitor,Pol beta inh,Pol eta inh,PI5P4K alpha inh
O=C(N/N=C/c1ccc(F)cc1)c1cc(-c2ccc3c(c2)OCO3)n[nH]1,-15%,5%,-35%,?,2%,0
O=C(NCCSc1ccc(Br)cc1)c1ccc2nc[nH]c2c1,-37%,20µM*,-32%,40µM*,22µM*,?
COC(=O)CCC(=O)OC1(C)C(=O)C=C2C=C3CCCN3C=C2C1=O (stereo unspecified),?,?,-3%,-26%,50µM*,-16
COc1ccc(CCN(C)C(=O)COC(=O)/C=C/c2ccc(C)o2)cc1OC,?,50µM*,-15%,/,?,5
Cc1cc(C)c2c(=O)c(C#N)coc2c1,?,?,56µM*,45µM*,50µM*,?
O=C(OC1Cc2c(O)cc(O)cc2OC1c1cc(O)c(O)c(O)c1-c1c(C2Oc3cc(O)cc(O)c3CC2OC(=O)c2cc(O)c(O)c(O)c2)cc(O)c(O)c1O)c1cc(O)c(O)c(O)c1 (stereo unspecified),0.5µM*,/,/,/,/,/
COC(=O)c1ccc(Cl)cc1NC(=O)Nc1nnc(N(C)Cc2ccccc2)s1,3%,?,/,2%,8%,/
Cc1cc(C)n(-c2ccc(C(=O)N3CCN(S(=O)(=O)c4ccc(Cl)cc4)CC3)cc2)n1,-3%,36%,3%,/,-5%,0
CCCCCc1c2c(cc(O)c1C(=O)O)OC(=O)c1c(cc(OC)cc1C(=O)CCCC)O2,?,?,?,50µM*,79µM*,?
O=C(O)c1cccc(N2C(=O)CCC2=O)c1,/,/,/,39%,/,/
COC1=C(Br)C(=O)c2ncccc2C1=O,-11%,1.3µM*,10µM*,/,3.2µM*,?
Cc1ccc(C)c(S(=O)(=O)Nc2cc(SCC(=O)O)c(O)c3ccccc23)c1,-22%,8.9µM*,18µM*,79µM*,22µM*,?
O=C(CCCCn1ccc(=O)[nH]c1=O)Nc1ccc(O)c(C(=O)O)c1,-6%,47%,3%,/,-3%,-8
Cc1nn(-c2ccc(Cl)cc2)c(=O)c2ccccc12,-8%,-3%,-2%,0%,-12%,2
Cc1cc(C)n(/N=C/c2ccco2)c(=O)c1C#N,-13%,?,-3%,40µM*,-16%,-14
O=C(COc1ccccc1Cl)OCc1cc(=O)n2nc(-c3cccs3)sc2n1,-7%,-7%,/,?,-2%,/
O=C(Nc1cc([N+](=O)[O-])ccc1O)c1cccc([N+](=O)[O-])c1,-4%,5%,-2%,-17%,-6%,-4
O=C(Nc1nnc(-c2ccc(Cl)cc2)o1)Nc1ccccc1Cl,-1%,5%,3%,15%,10%,-4
O=C(NCCCn1ccnc1)c1sc2cc([N+](=O)[O-])ccc2c1Cl,/,/,-9%,/,-13%,-2
O=c1c2nncn2ccn1-c1ccc(F)c(F)c1,-25%,-4%,/,32µM*,-23%,/
COc1cc2c(cc1OC)[C@@H]1O[C@](c3ccsc3)(C2)Oc2cc(C)n(-c3ccccc3)c(=O)c21,/,/,/,11%[22.9 µM],/,/
CCC(=O)N1CCN=C1SCc1cccc(C(F)(F)F)c1,-4%,-24%,-3%,32%,-4%,10
NC(=O)COC(=O)CC12CC3CC(CC(Br)(C3)C1)C2,-1%,-4%,-2%,6%,-14%,0
CC(C)CC(C(=O)NC(C)(C)C)N(Cc1ccccc1Cl)C(=O)c1snc(C(N)=O)c1N (stereo unspecified),-14%,27%,-12%,-3%,-28%,2
Oc1ccc(NCc2cccc(OCc3ccccc3)c2)cc1,-3%,?,22%,16%,-18%,-21
SMILES,Pol kappa inh,POLI inh,WRN inhibitor,Pol beta inh,Pol eta inh,PI5P4K alpha inh
N#Cc1c(N)nc(N)nc1Nc1ccc(Br)cc1,-5%,34%,-3%,-20%,-18%,-52*
N#Cc1ccsc1NC(=O)COC(=O)c1ccc(Br)o1,-42%,25µM*,-24%,/,?,?
CSc1nc(O)c(C(c2ccc(F)cc2)c2c(O)nc(SC)[nH]c2=O)c(=O)[nH]1,9%,20%,-2%,/,-13%,-14
CCOC(=O)c1sc2nc(CSc3ccccc3Cl)[nH]c(=O)c2c1C,-15%,2%,3%,-20%,-1%,-16
CN(c1ccc(C(=O)NCCSCc2ccco2)cc1)S(C)(=O)=O,-2%,7%,-13%,1µM*,-14%,-4
CCCCCC/C(C)=C1/SC(=S)NC1=O,-7%,?,-16%,6%,-18%,-71*
COc1ccc(CNCCc2ccc([N+](=O)[O-])cc2)c(OC)c1OC,-9%,6%,-4%,39%,-11%,0
COc1cccc(NC(=O)Cn2nnc(C(=O)Nc3ccccc3)c2N)c1,-13%,0%,-4%,8%,-5%,/
CCC(=O)Nc1nnc(SCc2cc(=O)c3cc(C)ccc3[nH]2)s1,-7%[60.1 µM],-16%,/,-11%,6%,/
Cc1cc(C)cc(NC(=O)C2CCCN2S(=O)(=O)c2cccc3nsnc23)c1 (stereo unspecified),-10%,35%,/,14%,-22%,/
CCN1CCN(Cc2ccc(NC(=O)c3cc(NC(=O)c4ccno4)cc(OC)c3)cc2C(F)(F)F)CC1,7%,-10%,6%,3%,-2%,-3
COc1ccc(NC(=O)Nc2ccc([N+](=O)[O-])cc2)cn1,-40%,?,?,28µM*,?,-1
Cc1sc2nc(SCC(=O)Nc3cccc(C(=O)O)c3)[nH]c(=O)c2c1C,-23%,?,?,/,?,-73*
Nc1[nH]c(N=NC(=O)c2ccccc2)c2ccccc12,-14%,?,-3%[57.1 µM],-12%,-15%,-10
CN1CCc2nc3ccccc3c(C(=O)OCC(=O)N(CCC#N)c3ccccc3)c2C1,-2%,33%,3%,-1%,-11%,-18
COc1ccc(O)c(/C=N/NC(=O)c2ccc(OCc3cccc(Br)c3)cc2)c1,-9%,?,-6%,16µM*,-10%,/
CCOC(=O)c1c(N)n(C2CC(C)(C)NC(C)(C)C2)c2nc3ccccc3nc12,-8%,?,21%,28µM*,-6%,/

# Screening results from PubChem.
